Experimental data published in PubChem BioAssay (NCATS).
Inconclusive results are not listed. Calls of active or inactive are those of the source. Calls follow the shape of the dose curve; as a rule, active = well fitted curve in the direction sought with a large enough effect in the main read-out, with a control signal flat (not every such curve was filed as active); inconclusive = small, poorly fitted or top-dose-only effect, or effect the other way, or a change in a side signal; inactive = no such curve, though single readings can be large or run the other way.

experiment: qHTS Validation Assay to Find Inhibitors of Chronic Active B-Cell Receptor Signaling (AID 485345); conditions: ABC-DLBCL cells, chronic BCR signaling reporter, CBG luciferase; series mostly up to 46.1 µM
Description: NIH Molecular Libraries Probe Production Network [MLPCN]
NIH Chemical Genomics Center [NCGC]
PI Name: Dr. R. Eric Davis
Diffuse large B-cell lymphoma (DLBCL) is the most common category of non-Hodgkin lymphoma, with ~20,000 new cases per year in the United States. DLBCL should be regarded as a collection of different neoplasms. Microarray gene expression analysis has defined two principal types of DLBCL, named for their similarity to normal B cell stages or activation states: a germinal center B-cell (GCB) type, and an activated B-cell (ABC) type. In ABC-DLBCL, a constitutive high-level activity of the NF-kappaB family of transcription factors has been observed (1) and NF-kappaB target genes are more highly expressed in ABC primary tumors than in GCB tumors. Functional studies have shown a constitutive high-level activity of the IkappaB (inhibitor of kappa-B) kinase (IKK) complex. […] Further analysis of DLBCL primary tumors for NF-kappaB target gene expression imply that although CARD11 is required for constitutive IKK activity in all ABC-DLBCL lines, mutations in CARD11 may be the root cause of IKK activation only in lines or tumors with such mutations. In other words, CARD11 mutations may explain NF-kappaB activation in only 10% of ABC-DLBCL cases. […] This process has been termed 'chronic active BCR signaling' (CABS).
The goal of this screen is to find small-molecule inhibitors of the CABS pathway found in ABC-DLBCL lines using a cell-based assay that measures IkappaBalpa stability, which has already been extensively validated in the OCI-Ly3 line (PubChem AID:445; REF: 4).
A cell-sensor assay for I-kappa-B-alpha stabilization has been developed. The assay uses green (CBG68) and red (CBR) emitting beetle luciferases [Chroma-GloTM developed by Promega Corp.] where the green luciferase is fused to IkappaBalpha and the red luciferase is present in its native state. Both luciferase genes are stably present in the TMD8 human ABC DLBCL cell line, but their expression is under the control of tetracycline-inducible promoters. Following the addition of doxycycline to induce expression of the luciferases, the green luminescence in control cultures rises only slowly because the CBG fusion partner IkappaBalpha is targeted by IKK activity for rapid degradation. In contrast, green luminescence rises rapidly in the presence of proteasome inhibitors or IKK inhibitors. The rise in red luminescence of CBR is not affected by proteasome or IKK inhibitors, and serves as normalization for cell number and nonspecific effects. Compounds were screened as a concentration-titration series that ranged from 46 uM to 3 nM.
NCGC Assay Protocol Summary:
Cells were seeded in 1536-well plates at 5000 cells/4uL in IMDM medium containing 0.5% FBS, w/o phenol red, 1% penicillin/streptomycin. Then, 23 nL of compounds or DMSO were delivered to each well using a pin tool. One uL 20ng/ml doxycycline was then dispensed into white solid 1536-well plates and the plates were incubated at 37C/5% C02 in a cell incubator for 4 hrs. Then 4 uL luminescent substrate mix (in-house prepared: 150 mM Tris-Cl, pH 7.6, 3 mM MgCl2, 1% Triton X-100, 5 mM DTT, 0.2 mM CoA, 0.15 mM ATP, 5 mM D-luciferin, final concentrations) was added to each well. The plate was incubated at r.t. for 10-15 min. The plates were measured on a ViewLux plate reader for green luminescence (540/20 nm filter) and red luminescence (618/8 nm filter). The green and red luminescent signals were corrected for red and green luminescence filter overlap using previously determined filter calibration constants (determined using the procedure outlined in the Promega Technical Manual; REF 4). The %Activity was determined from the ratio of corrected green/red luminescent values. MG132 were used as control. Green luminescent and ratio %Activity was determined by normalizing to the difference in signal between basal cells (0% Activity) and cells incubated with 10 uM of the proteasome inhibitor MG-132 (100% Activity). […]

| Compound | outcome |
| --- | --- |
| CC(C)(C)NCC(O)c1ccccc1Cl (configuration not stated) | inactive |
| NCCc1ccc(O)cc1 | inactive |
| CC(C)N(CCC(C(N)=O)(c1ccccc1)c1ccccn1)C(C)C (configuration not stated) | inactive |
| Cc1ncsc1CCCl | inactive |
| CN1C(=O)CCS(=O)(=O)C1c1ccc(Cl)cc1 (configuration not stated) | inactive |
| O=P1(N(CCCl)CCCl)NCCCO1 (configuration not stated) | inactive |
| CC(NC(C)(C)C)C(=O)c1cccc(Cl)c1 (configuration not stated) | inactive |
| CCC1(c2ccc(N)cc2)CCC(=O)NC1=O (configuration not stated) | inactive |
| CC(C)c1cccc(C(C)C)c1O | inactive |
| O=c1[nH]oc2c1CCNC2 | inactive |
| CCCCC/C=C\C/C=C\C/C=C\C/C=C\CCCC(=O)NCC(=O)O | inactive |
| C=C(C)[C@H]1CN[C@H](C(=O)O)[C@H]1CC(=O)O | inactive |
